From the supplement of paper PMC8773631 come the findings set out here.

By cell viability is commonly meant a read-out of living cells in per cent, often relative to untreated cells.

Several values for one entry are separate records, joined by “and”; a condition that tells them apart may be missing. Equal values may be shown once. Where a name gives a salt, the structure may show the parent alone. ± gives the uncertainty stated by the source.

This assay relates to NCC-MFS5-C1. In words: cell viability relative to DMSO control; higher = less growth inhibition. As to conditions: 10 µM; treatment time: 3 days. The protocol: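 NCC-MFS5-C1 myxofibrosarcoma cells (1x10^4 per well, 384-well) were treated on day 2 with 10 µM of each drug. On day 5, viability was read by CCK-8 absorbance at 450 nm and normalised to the DMSO control (%), n = 2.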
Turning to `CCCCNc1ncc(-c2ccc(CN3CCOCC3)cn2)c(NC2CCC(O)CC2)n1` (stereo not given), the cell viability was 36.41 ± 0.22%. On to `COC(=O)c1ccc2c(C(=Nc3ccc(N(C)C(=O)CN4CCN(C)CC4)cc3)c3ccccc3)c(O)[nH]c2c1` [Nintedanib (BIBF 1120)], for which the cell viability is 39.1 ± 0.64%. Take `CN(C)c1nc(N(C)C)nc(N(C)C)n1` [Altretamine]: the cell viability worked out at 103 ± 3.1%. For `CCc1ccc(CCOc2ccc(CC3SC(=O)NC3=O)cc2)nc1` (stereo not given) [Pioglitazone], the cell viability stood at 95.3 ± 2.9%. The same measure for `Clc1ccc(Nc2nnc(Cc3ccncc3)c3ccccc23)cc1` [Vatalanib (PTK787) 2HCl]: 59.1 ± 0.89%; for `CC(=O)O[C@]1(C(C)=O)CC[C@H]2[C@@H]3C=C(C)C4=CC(=O)CC[C@]4(C)[C@H]3CC[C@@]21C` [Megestrol Acetate]: 93.9 ± 4%.

In the case of `Nc1nc(F)nc2c1ncn2[C@@H]1O[C@H](CO)[C@@H](O)[C@@H]1O` [Fludarabine], the cell viability was 96.3 ± 7.3%. Regarding `CC(C)(C)c1cc(NC(=O)Nc2ccc(-c3cn4c(n3)sc3cc(OCCN5CCOCC5)ccc34)cc2)no1` [Quizartinib (AC220)], the cell viability is 57.8 ± 2.7%.

Consider `CS(=O)(=O)CCNCc1ccc(-c2ccc3ncnc(Nc4ccc(OCc5cccc(F)c5)c(Cl)c4)c3c2)o1` [Lapatinib], for which the cell viability worked out at 58.6 ± 2.2%. The same measure for `O=C1NC(=O)[C@@H](c2cn3c4c(cccc24)CCC3)[C@@H]1c1c[nH]c2ccccc12` [Tivantinib (ARQ 197)]: 48.3 ± 1.5%. With `CN(CCOc1ccc(CC2SC(=O)NC2=O)cc1)c1ccccn1` (stereo not given) [Rosiglitazone] the figure was 88.53 ± 0.85%; with `O=C(c1ccc(OCCN2CCCCC2)cc1)c1c(-c2ccc(O)cc2)sc2cc(O)ccc12` [Raloxifene HCl], 85 ± 1%; with `C[C@@H]1CCN(C(=O)CC#N)C[C@@H]1N(C)c1ncnc2[nH]ccc12`, 79.5 ± 2.5%. The same measure for `Nc1nc2n[nH]nc2c(=O)[nH]1` [Azaguanine-8]: 85.2 ± 7%. `COc1cc([C@@H]2c3cc4c(cc3[C@@H](O[C@@H]3O[C@@H]5CO[C@@H](C)O[C@H]5[C@H](O)[C@H]3O)[C@H]3COC(=O)[C@H]23)OCO4)cc(OC)c1O` [Etoposide]: the cell viability turned out to be 74.3 ± 9%. The same measure for `COc1ccc2c(c1OC)C(=O)O[C@@H]2[C@H]1c2c(cc3c(c2OC)OCO3)CCN1C` [Noscapine HCl]: 75.82 ± 0.21%; for `CC1(COc2ccc3c(c2)ncn3-c2ccc3cccc(N4CCC(N)CC4)c3n2)COC1`: 26.1 ± 3.3%. For `Oc1ncnc2[nH]ncc12` [Allopurinol], the cell viability came out at 86.2 ± 18%. The same measure for `S=C(NCc1ccc2c(c1)OCO2)N1CCN(c2ncnc3c2oc2ccccc23)CC1` [Amuvatinib (MP-470)]: 86.1 ± 9%; for `CCN(CC)CCNC(=O)c1c(C)[nH]c(/C=C2\C(=O)Nc3ccc(F)cc32)c1C` [Sunitinib Malate]: 7.73 ± 5.5%; for `N#CC[C@H](C1CCCC1)n1cc(-c2ncnc3[nH]ccc23)cn1`: 66.2 ± 4.7%. For `CCN(CC)CCOc1ccc(C(=C(Cl)c2ccccc2)c2ccccc2)cc1` [Clomifene citrate], the cell viability stood at 85.1 ± 8.8%.

For the compound `COc1ccc2[nH]c([S@@+]([O-])Cc3ncc(C)c(OC)c3C)nc2c1` [Esomeprazole Sodium], the cell viability is 74.6 ± 1.4%. In the case of `O=C(O)C1=CO[C@@H](O[C@@H]2O[C@H](CO)[C@@H](O)[C@H](O)[C@H]2O)[C@@H]2C(CO)=CC[C@H]12` [Geniposidic acid], the cell viability turned out to be 85.8 ± 4.8%. For `Nc1ccn([C@@H]2O[C@H](CO)[C@@H](O)C2(F)F)c(=O)n1` [Gemcitabine], the cell viability worked out at 91 ± 2.9%.

For the compound `COc1cc2nccc(Oc3ccc(NC(=O)C4(C(=O)Nc5ccc(F)cc5)CC4)cc3)c2cc1OC` [Cabozantinib malate (XL184)], the cell viability turned out to be 67.2 ± 21%. The same measure for `CC(=O)OCC(=O)[C@@]1(O)CC[C@H]2[C@@H]3CCC4=CC(=O)CC[C@]4(C)[C@H]3C(=O)C[C@@]21C` [Cortisone acetate]: 90.9 ± 9.9%; for `CN(N=O)C(=O)NC1C(O)OC(CO)C(O)C1O` (stereo not given) [Streptozotocin (STZ)]: 113 ± 27%. Consider `Nc1cccc2c1C(=O)N(C1CCC(=O)NC1=O)C2=O` (stereo not given) [Pomalidomide], for which the cell viability is 97.7 ± 6.4%. The same measure for `CNC(=O)c1ccc(N2C(=S)N(c3ccc(C#N)c(C(F)(F)F)c3)C(=O)C2(C)C)cc1F` [Enzalutamide (MDV3100)]: 80.3 ± 7.7%. Consider `COc1cc(N2CCC(N3CCN(C)CC3)CC2)ccc1Nc1ncc(Cl)c(Nc2ccccc2S(=O)(=O)C(C)C)n1`, for which the cell viability came to 52.7 ± 1.8%. For `COc1cc2/c(=N/c3ccc(Br)cc3F)nc[nH]c2cc1OCC1CCN(C)CC1` [Vandetanib (ZD6474)], the cell viability was 52.5 ± 2.8%. The same measure for `O=C(O)CCCN1CCC(O[C@@H](c2ccc(Cl)cc2)c2ccccn2)CC1` [Bepotastine Besilate]: 78.7 ± 2.6%; for `Cc1cn(-c2cc(NC(=O)c3ccc(C)c(Nc4nccc(-c5cccnc5)n4)c3)cc(C(F)(F)F)c2)cn1` [Nilotinib (AMN-107)]: 57.2 ± 3.6%. The same measure for `COC(=O)N[C@H](C(=O)N[C@@H](Cc1ccccc1)[C@@H](O)CN(Cc1ccc(-c2ccccn2)cc1)NC(=O)[C@@H](NC(=O)OC)C(C)(C)C)C(C)(C)C` [Atazanavir Sulfate]: 67.8 ± 13%; for `CC(C)c1nc(CN(C)C(=O)N[C@@H](CCN2CCOCC2)C(=O)N[C@H](CC[C@H](Cc2ccccc2)NC(=O)OCc2cncs2)Cc2ccccc2)cs1` [Cobicistat (GS-9350)]: 61.5 ± 0.43%.

For `O=[n+]1c(CBr)c(CBr)n([O-])c2ccccc21` [Conoidin A], the cell viability amounted to 86.4 ± 1.1%. For `FC(F)(F)c1ccc(/C=C/c2nc(COc3ccc(CCCCn4ccnn4)cc3)co2)cc1` [Mubritinib (TAK 165)], the cell viability was 96 ± 3.5%. With `CC(=O)c1c(C)c2cnc(Nc3ccc(N4CCNCC4)cn3)nc2n(C2CCCC2)c1=O` the figure was 50.3% and 42.8%. With `COc1cccc2c1C(=O)c1c(O)c3c(c(O)c1C2=O)C[C@@](O)(C(=O)CO)C[C@@H]3O[C@H]1C[C@H](N)[C@H](O)[C@H](C)O1` [Doxorubicin (Adriamycin)] the figure was 37.47 ± 0.32%.
